According to ChEMBL document CHEMBL1961873, “Compounds: GSK PKIS; Assays: Nanosyn kinase panel” (2012):

Tests used:
[1] = biological target: Ribosomal protein S6 kinase alpha-6 (Homo sapiens) (UniProt Q9UK32); settings: at 1 µM;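 further: each value is a mean inhibition of RSK4 from a GSK PKIS panel screen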
[2] = biological target: T1, Serine/threonine-protein kinase Sgk1 (Homo sapiens) (UniProt O00141); settings: at 0.1 µM
T1 sequence (whole entry): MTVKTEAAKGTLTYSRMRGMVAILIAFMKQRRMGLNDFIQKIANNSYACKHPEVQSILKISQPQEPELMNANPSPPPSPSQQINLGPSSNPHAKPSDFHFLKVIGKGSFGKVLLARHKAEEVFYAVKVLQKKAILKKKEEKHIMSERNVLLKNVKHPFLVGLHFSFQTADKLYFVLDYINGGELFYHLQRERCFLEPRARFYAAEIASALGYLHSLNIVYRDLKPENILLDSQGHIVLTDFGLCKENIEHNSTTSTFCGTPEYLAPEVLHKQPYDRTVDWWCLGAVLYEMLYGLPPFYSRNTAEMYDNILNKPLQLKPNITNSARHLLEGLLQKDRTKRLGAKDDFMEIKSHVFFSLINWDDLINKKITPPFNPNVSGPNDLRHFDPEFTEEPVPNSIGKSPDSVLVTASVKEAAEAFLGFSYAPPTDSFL

[3] = biological target: T1, Serine/threonine-protein kinase Sgk1 (Homo sapiens); settings: at 1 µM
[4] = biological target: T2, Serine/threonine-protein kinase Sgk2 (Homo sapiens) (UniProt Q9HBY8); settings: at 0.1 µM
T2 sequence (whole entry): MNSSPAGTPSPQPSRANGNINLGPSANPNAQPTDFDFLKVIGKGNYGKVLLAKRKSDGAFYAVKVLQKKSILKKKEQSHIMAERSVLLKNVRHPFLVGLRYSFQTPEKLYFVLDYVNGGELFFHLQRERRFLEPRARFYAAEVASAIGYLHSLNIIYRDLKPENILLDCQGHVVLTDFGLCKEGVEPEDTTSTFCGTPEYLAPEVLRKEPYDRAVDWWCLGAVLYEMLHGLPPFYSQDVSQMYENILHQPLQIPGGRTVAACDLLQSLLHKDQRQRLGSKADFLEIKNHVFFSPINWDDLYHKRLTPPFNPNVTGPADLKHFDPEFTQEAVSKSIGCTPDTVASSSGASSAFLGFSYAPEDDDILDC

[5] = biological target: T2, Serine/threonine-protein kinase Sgk2 (Homo sapiens); settings: at 1 µM
[6] = biological target: T3, Serine/threonine-protein kinase Sgk3 (Homo sapiens) (UniProt Q96BR1); settings: at 0.1 µM
T3 sequence (whole entry): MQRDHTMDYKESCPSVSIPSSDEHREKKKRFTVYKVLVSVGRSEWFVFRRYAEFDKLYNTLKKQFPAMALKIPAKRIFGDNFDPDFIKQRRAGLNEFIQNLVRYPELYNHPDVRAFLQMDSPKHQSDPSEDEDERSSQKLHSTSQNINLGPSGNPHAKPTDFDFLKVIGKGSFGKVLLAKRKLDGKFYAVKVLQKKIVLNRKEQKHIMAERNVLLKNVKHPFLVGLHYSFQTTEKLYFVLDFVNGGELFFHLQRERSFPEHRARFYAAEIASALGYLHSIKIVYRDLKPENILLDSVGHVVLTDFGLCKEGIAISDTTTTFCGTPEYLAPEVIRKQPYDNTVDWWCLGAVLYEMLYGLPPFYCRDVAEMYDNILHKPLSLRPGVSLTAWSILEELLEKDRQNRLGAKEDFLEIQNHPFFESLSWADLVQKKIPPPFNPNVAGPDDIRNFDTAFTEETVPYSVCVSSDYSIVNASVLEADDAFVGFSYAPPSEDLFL

[7] = biological target: T3, Serine/threonine-protein kinase Sgk3 (Homo sapiens); settings: at 1 µM
[8] = biological target: 5'-AMP-activated protein kinase catalytic subunit alpha-1 (Homo sapiens) (UniProt Q13131); settings: at 0.1 µM
Sequence of 5'-AMP-activated protein kinase catalytic subunit alpha-1 (Homo sapiens) (Q13131 whole entry, looked up): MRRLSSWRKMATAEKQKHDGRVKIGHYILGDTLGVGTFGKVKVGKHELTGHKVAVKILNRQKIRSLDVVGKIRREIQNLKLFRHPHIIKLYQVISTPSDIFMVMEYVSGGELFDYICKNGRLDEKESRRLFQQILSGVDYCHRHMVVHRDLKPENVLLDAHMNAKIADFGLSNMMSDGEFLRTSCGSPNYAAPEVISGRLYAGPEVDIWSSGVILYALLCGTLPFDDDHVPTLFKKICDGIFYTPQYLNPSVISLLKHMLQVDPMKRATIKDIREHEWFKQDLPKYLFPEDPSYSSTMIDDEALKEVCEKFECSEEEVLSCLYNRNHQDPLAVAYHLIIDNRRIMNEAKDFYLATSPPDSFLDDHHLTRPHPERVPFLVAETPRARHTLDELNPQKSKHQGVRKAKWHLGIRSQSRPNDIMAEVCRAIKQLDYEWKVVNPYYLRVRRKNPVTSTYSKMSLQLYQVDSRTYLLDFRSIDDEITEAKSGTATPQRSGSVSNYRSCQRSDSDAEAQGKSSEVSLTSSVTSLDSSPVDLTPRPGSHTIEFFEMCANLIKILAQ

[9] = biological target: 5'-AMP-activated protein kinase catalytic subunit alpha-1 (Homo sapiens) (UniProt Q13131); settings: at 1 µM
[10] = biological target: 5'-AMP-activated protein kinase catalytic subunit alpha-2 (Homo sapiens) (UniProt P54646); settings: at 0.1 µM
Sequence of 5'-AMP-activated protein kinase catalytic subunit alpha-2 (Homo sapiens) (P54646 whole entry, looked up): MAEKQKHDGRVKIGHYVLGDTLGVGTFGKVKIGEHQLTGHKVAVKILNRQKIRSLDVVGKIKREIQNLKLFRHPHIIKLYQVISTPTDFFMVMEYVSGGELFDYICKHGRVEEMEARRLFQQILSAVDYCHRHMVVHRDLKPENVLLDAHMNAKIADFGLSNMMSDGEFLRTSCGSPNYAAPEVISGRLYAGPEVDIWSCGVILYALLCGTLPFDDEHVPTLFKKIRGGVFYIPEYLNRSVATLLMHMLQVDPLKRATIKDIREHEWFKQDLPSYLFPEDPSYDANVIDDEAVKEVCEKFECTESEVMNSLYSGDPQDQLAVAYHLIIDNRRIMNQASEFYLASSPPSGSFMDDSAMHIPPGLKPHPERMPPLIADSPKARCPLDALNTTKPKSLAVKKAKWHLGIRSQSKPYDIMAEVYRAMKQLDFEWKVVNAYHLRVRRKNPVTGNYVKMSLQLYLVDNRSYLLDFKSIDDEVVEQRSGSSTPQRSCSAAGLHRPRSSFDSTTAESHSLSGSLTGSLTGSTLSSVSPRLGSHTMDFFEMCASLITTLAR

[11] = biological target: 5'-AMP-activated protein kinase catalytic subunit alpha-2 (Homo sapiens) (UniProt P54646); settings: at 1 µM
[12] = biological target: T4, NUAK family SNF1-like kinase 1 (Homo sapiens) (UniProt O60285); settings: at 0.1 µM
T4 sequence (whole entry): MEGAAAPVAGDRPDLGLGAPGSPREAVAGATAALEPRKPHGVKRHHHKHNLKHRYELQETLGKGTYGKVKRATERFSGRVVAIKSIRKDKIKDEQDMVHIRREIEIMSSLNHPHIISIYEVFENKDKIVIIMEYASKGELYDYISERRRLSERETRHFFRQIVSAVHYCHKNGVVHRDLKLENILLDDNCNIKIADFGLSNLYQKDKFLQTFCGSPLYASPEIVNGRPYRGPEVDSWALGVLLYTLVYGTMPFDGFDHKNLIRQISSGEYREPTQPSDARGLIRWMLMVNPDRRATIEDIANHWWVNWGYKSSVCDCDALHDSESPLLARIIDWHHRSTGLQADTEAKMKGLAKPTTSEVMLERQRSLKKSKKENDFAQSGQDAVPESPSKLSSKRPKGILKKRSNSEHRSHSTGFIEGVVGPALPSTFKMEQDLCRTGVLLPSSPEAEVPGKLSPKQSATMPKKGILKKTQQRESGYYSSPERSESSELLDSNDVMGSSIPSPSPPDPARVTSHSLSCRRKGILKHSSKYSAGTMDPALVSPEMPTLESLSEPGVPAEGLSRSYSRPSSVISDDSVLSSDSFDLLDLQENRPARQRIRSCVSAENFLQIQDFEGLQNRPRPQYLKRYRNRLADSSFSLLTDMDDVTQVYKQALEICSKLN

[13] = biological target: T4, NUAK family SNF1-like kinase 1 (Homo sapiens); settings: at 1 µM
[14] = biological target: T5, Serine/threonine-protein kinase BRSK1 (Homo sapiens) (UniProt Q8TDC3); settings: at 0.1 µM
T5 sequence (whole entry): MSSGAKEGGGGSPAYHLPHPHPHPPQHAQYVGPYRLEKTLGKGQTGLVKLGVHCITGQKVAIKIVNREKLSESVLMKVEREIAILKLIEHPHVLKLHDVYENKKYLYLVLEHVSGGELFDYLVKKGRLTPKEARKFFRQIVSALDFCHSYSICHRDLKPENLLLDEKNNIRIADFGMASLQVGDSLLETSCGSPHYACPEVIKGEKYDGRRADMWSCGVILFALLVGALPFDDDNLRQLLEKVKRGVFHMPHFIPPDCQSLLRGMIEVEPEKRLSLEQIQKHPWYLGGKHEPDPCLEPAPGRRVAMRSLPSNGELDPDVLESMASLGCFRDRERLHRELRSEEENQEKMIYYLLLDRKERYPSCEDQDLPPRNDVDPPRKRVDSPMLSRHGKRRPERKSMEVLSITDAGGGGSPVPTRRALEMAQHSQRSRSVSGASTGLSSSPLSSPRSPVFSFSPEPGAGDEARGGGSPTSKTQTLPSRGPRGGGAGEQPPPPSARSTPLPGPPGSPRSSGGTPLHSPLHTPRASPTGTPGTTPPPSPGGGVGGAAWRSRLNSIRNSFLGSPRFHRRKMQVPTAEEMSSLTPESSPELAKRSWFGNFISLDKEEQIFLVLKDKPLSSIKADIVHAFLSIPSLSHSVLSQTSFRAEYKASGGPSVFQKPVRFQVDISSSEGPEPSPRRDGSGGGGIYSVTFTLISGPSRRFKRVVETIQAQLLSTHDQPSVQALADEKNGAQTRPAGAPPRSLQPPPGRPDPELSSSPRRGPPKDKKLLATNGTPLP

[15] = biological target: T5, Serine/threonine-protein kinase BRSK1 (Homo sapiens); settings: at 1 µM
[16] = biological target: T6, Serine/threonine-protein kinase BRSK2 (Homo sapiens) (UniProt Q8IWQ3); settings: at 0.1 µM
T6 sequence (whole entry): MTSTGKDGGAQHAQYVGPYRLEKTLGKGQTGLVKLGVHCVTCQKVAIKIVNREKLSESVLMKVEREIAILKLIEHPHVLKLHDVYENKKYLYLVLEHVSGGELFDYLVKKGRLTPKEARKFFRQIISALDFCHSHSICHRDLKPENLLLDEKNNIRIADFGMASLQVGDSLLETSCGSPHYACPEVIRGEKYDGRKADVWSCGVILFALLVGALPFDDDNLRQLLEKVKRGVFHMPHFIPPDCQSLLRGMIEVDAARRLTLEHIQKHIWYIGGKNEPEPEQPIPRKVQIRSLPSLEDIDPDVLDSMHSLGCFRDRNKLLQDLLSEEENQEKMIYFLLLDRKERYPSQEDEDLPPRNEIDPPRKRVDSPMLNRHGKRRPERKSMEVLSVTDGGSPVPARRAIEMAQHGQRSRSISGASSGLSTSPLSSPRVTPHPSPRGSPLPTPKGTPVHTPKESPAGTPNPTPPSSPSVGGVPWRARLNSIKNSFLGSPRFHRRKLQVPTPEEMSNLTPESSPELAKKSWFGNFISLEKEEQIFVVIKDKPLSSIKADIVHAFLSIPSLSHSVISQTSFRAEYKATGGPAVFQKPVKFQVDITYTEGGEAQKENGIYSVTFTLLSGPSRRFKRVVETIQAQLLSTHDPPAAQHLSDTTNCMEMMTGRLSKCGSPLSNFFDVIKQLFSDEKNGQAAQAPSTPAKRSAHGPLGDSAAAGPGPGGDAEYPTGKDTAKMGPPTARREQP

[17] = biological target: T6, Serine/threonine-protein kinase BRSK2 (Homo sapiens); settings: at 1 µM
[18] = biological target: Calcium/calmodulin-dependent protein kinase type 1D (Homo sapiens) (UniProt Q8IU85); settings: at 0.1 µM
Sequence of Calcium/calmodulin-dependent protein kinase type 1D (Homo sapiens) (Q8IU85 whole entry, looked up): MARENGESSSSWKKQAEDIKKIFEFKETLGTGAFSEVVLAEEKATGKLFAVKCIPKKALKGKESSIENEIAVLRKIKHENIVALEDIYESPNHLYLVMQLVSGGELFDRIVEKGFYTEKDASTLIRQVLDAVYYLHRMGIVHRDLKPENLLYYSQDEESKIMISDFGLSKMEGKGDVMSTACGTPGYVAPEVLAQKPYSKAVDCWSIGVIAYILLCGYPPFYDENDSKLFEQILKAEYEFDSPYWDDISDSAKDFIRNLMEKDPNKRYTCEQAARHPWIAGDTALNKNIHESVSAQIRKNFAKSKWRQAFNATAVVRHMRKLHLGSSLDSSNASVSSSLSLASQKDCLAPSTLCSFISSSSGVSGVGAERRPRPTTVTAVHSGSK

[19] = biological target: Calcium/calmodulin-dependent protein kinase type 1D (Homo sapiens) (UniProt Q8IU85); settings: at 1 µM
[20] = biological target: Calcium/calmodulin-dependent protein kinase type II subunit alpha (Homo sapiens) (UniProt Q9UQM7); settings: at 0.1 µM;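 further: reported values are averages (mean inhibition of CAMK2A)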
Sequence of Calcium/calmodulin-dependent protein kinase type II subunit alpha (Homo sapiens) (Q9UQM7 whole entry): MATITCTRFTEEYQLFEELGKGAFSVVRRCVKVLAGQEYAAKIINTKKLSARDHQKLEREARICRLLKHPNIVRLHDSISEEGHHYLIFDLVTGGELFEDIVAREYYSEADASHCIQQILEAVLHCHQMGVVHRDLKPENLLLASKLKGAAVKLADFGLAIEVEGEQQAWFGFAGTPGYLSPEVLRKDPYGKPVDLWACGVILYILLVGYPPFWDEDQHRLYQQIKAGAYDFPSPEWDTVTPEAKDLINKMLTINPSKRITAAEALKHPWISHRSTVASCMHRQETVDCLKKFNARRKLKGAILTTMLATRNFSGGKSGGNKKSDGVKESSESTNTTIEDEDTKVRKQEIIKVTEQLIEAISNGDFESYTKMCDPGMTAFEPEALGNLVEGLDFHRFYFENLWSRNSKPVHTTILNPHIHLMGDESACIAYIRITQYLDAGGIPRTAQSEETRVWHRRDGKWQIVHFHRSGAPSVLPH

Sequence of Ribosomal protein S6 kinase alpha-6 (Homo sapiens) (Q9UK32 whole entry): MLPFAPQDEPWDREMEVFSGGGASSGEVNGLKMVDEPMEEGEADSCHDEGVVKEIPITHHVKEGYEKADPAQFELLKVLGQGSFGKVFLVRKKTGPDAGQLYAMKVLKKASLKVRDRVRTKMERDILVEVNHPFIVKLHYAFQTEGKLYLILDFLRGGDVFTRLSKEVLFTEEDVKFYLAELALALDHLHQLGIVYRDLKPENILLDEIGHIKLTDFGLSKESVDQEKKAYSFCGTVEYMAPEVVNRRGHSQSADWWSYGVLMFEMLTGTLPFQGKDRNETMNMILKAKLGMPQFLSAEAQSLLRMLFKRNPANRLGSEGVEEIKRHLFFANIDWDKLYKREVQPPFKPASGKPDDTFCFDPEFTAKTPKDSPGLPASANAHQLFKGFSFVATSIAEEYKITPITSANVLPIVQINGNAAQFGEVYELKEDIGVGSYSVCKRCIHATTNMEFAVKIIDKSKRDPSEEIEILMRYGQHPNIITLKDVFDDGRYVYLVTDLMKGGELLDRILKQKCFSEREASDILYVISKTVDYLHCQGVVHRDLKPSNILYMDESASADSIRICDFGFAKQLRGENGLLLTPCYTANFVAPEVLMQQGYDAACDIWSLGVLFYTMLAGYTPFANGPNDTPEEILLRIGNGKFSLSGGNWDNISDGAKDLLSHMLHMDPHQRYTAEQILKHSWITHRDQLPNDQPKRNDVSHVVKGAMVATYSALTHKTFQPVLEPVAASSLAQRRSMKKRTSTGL

Row | SMILES | inhibition [1] [%] | inhibition [2] [%] | inhibition [3] [%] | inhibition [4] [%] | inhibition [5] [%] | inhibition [6] [%] | inhibition [7] [%] | inhibition [8] [%] | inhibition [9] [%] | inhibition [10] [%] | inhibition [11] [%] | inhibition [12] [%] | inhibition [13] [%] | inhibition [14] [%] | inhibition [15] [%] | inhibition [16] [%] | inhibition [17] [%] | inhibition [18] [%] | inhibition [19] [%] | inhibition [20] [%]
1 | COc1ccccc1-c1cc(/C=C2\C(=O)Nc3ncc(Br)cc32)cc(Br)c1O | 2.05 | 4.47 | 5.53 | 3.23 | 2.58 | 4.46 | 0.16 | 4.85 | 9.85 | 5.58 | 7.88 | 4.1 | 6.09 | 4.73 | 5.82 | 5.97 | 4.72 | 0.1 | 1.73 | 4.16
2 | COc1cc(N2CCN(C(C)C)CC2)ccc1Nc1nc(Nc2cccc(F)c2C(=O)O)c2cc[nH]c2n1 | 13 | 0.41 | 5.92 | 0.2 | 3.35 | 3.6 | 4.41 | 3.98 | 5.67 | 0.48 | 2.95 | 5.3 | 5.91 | -0.39 | 0.33 | 1.72 | 3.39 | -0.23 | 4.47 | 3.99
3 | NS(=O)(=O)c1ccc(N/N=C2\C(=O)Nc3ccc(C(=O)NCc4ccncc4)cc32)cc1 | 11.3 | 3.41 | 12.9 | 0.65 | 8.08 | 4.07 | 8.33 | 41.7 | 75.5 | 5.3 | 34.9 | 18.9 | 59.5 | 6.67 | 39.7 | 17.2 | 55.8 | -0.48 | -0.33 | 2.84
4 | CN(c1ccc(NC(=O)NCCN2CCOCC2)cc1)c1ccnc(Nc2ccc(CS(C)(=O)=O)cc2)n1 | 2.33 | 2.3 | 5 | 1.89 | 3.1 | 4.46 | 2.63 | 3.65 | 4.22 | 0.93 | 4.4 | 8.2 | 41.6 | -2.24 | 4.74 | 2.43 | 5.48 | -0.41 | 0.15 | 1.72
5 | NS(=O)(=O)c1cccc(N/C=C2\C(=O)Nc3ccccc32)c1 | 22.4 | 6.58 | 26.9 | 4.31 | 11.5 | 6 | 5.21 | 3.31 | 12 | 4.65 | 11.2 | 5.37 | 35.8 | 4.66 | 17.9 | 5.23 | 26 | 0.94 | 3.7 | 3.94
6 | NC(=O)c1ccc2c(-c3ccnc(NCCCO)n3)c(-c3ccc(F)cc3)nn2c1 | 2.84 | 2.62 | 2.32 | 4.31 | 1.91 | 2.16 | 1.28 | 2.28 | 7.4 | 3.45 | 4.65 | 2.9 | 4.34 | 2.91 | 4.68 | 2.27 | 3.75 | -0.23 | 1.6 | 3.83
7 | CN(C)CCNC(=O)Nc1ccc(N(C)c2ccnc(Nc3ccc(CS(C)(=O)=O)cc3)n2)cc1 | 3.59 | 3.14 | 3.11 | 0.71 | -2.21 | 3.61 | 0.64 | 2.62 | 5.07 | 2.24 | 7.2 | 14.5 | 57.9 | 2.43 | 5.89 | 2.14 | 4.34 | 0.53 | 1.18 | 4.92
